According to PubChem BioAssay AID1508622 (National Center for Advancing Translational Sciences (NCATS), 2021):
Active and inactive are the calls of the source. Where a call stands in place of a potency, no number is given. Calls follow the shape of the dose curve; as a rule, active = well fitted activation curve with a large enough effect; inconclusive = small, poorly fitted or top-dose-only effect; inactive = no such curve, though single readings can be large or run the other way.

experiment: Confirmatory qHTS for Identification of Small Molecule Activators of Huntingtin-Antisense Promoter Activity; details: HEK293 HTT-AS promoter firefly luciferase reporter, 24 h; series mostly up to 57.5 µM
Excerpt: Assay Provider: Russell L. Margolis M.D.
Department Neurology, Johns Hopkins University School of Medicine, Baltimore, MD
Huntington's Disease (HD) is a neurodegenerative disorder caused by a CAG repeat expansion in exon 1 of huntingtin (HTT). While there are currently no disease-modifying treatments for HD, recent efforts have focused on development of nucleotide-based therapeutics to lower HTT expression. As an alternative to siRNA or oligonucleotide methods, we hypothesized that suppression of HTT expression might be accomplished by small molecules that either (1) directly decrease HTT expression by suppressing HTT promoter activity or (2) indirectly decrease HTT expression by increasing the promoter activity of HTT-AS, the gene antisense to HTT that appears to inhibit expression of HTT.
We developed and employed a high throughput screen for modifiers of HTT and HTT-AS promoter activity using luminescent reporter HEK293 cells; of the 52,041 compounds tested, we identified 898 replicable hits. We used a rigorous stepwise approach to assess compound toxicity and the capacity of the compounds to specifically lower huntingtin protein in 5 different cell lines, including HEK293 cells, HD lymphoblastoid cells, mouse primary neurons, HD iPSCs differentiated into cortical-like neurons, and HD hESCs. We found no compounds which were able to lower huntingtin without lowering cell viability in all assays, though the potential efficacy of a few compounds at non-toxic doses could not be excluded.
SEQUENCE No. (1, 2, 3, etc.); […] (e.g., Cells, Incubation, Reagent, etc.); VALUE and DESCRIPTION.
1; Reagent; 4 uL; 2,500 Hek293 luciferase reporter cells per wells
3; Compound; 23 nL; Control inhibitor / compound library
5; Reagent; 2.5 uL; Firefly Luc reagent; Dual-Glo Luciferase Reporter Assay System (Promega)
6; Time; 10 min; room temperature incubation
7; Detection; Luminescence; FLuc
NOTES (numbers refer to sequence above)
1; High-throughput screening, measuring luminescence from a Hek293 luciferase reporter, was performed in 1,536 well white-walled tissue-culture treated plates. 2,500 cells were plated in 4 uL of Opti-MEM per well using a Multidrop Combi Reagent Dispenser (ThermoFisher).
2; Assay plates were cultured for 24 hours.
3; Control inhibitor (PTC124; final concentration of 50 uM) and compound library (at final concentrations of 460 nM - 57.5 uM) were added to the assay plate using the Kalypsis Pintool Robotic System equipped with 1536 pinheads.
4; Cells were then incubated for 24 hours at 37C prior to luminescence measurements.
5; In all cases, luminescence was measured using the Dual-Glo Luciferase Reporter Assay System (Promega) following the manufacturer's instructions.
6; Room temperature incubation.
7; Luminescence signal was obtained using the PerkinElmer ViewLux plate reader. Results were normalized to vehicle control (0% activity) and zero RLU (-100% activity).
Potency is read from the fitted curve at half-maximal effect.

Question: With `COc1ccc(CNS(=O)(=O)c2ccc(N3CCCCS3(=O)=O)cc2)cc1` as the compound, how does the Potency read?
Answer: Its Potency is “inactive”.

Question: With `COc1ccc(N2CCN(C(CNC(=O)C(=O)NCCc3ccccc3)c3cccnc3)CC2)cc1` (stereo not given) as the compound, how does the Potency read?
Answer: The Potency was “inactive”.

Question: With `Cc1cc(Nc2sc(C(=O)c3ccc(F)cc3)c(N)c2C(=O)Nc2ccc(F)cc2)ccc1Cl` as the compound, how does the Potency read?
Answer: Its Potency is “inactive”.

Question: With `O=C1CCCc2cc(S(=O)(=O)NCC3CCC(C(=O)Nc4ccc(Cl)cc4)CC3)ccc2N1` (stereo not given) as the compound, how does the Potency read?
Answer: Its Potency is “inactive”.

Question: Which Potency does the source give for `Cc1ccc(Cl)cc1N1CCN(C(=O)c2cccn2-c2nnc(N3CCCCC3)s2)CC1` here?
Answer: The Potency was “inactive”.

Question: With `COc1ccc(-n2nc3c(N4CCCC(C(=O)NCCc5ccc(C)cc5)C4)nnc(C)c3c2C)cc1` (stereo not given) as the compound, how does the Potency read?
Answer: Its Potency is “inactive”.

Question: For `Cc1c(Cl)ccc2sc(N3CCN(C(=O)CCS(=O)(=O)c4ccc(F)cc4)CC3)nc12`, which Potency is on record?
Answer: Its Potency is “inactive”.

Question: For `CC1Cc2cc(S(=O)(=O)NCc3ccccc3Cl)ccc2N1C(=O)C1CCC1` (stereo not given), which Potency is on record?
Answer: Its Potency is “inactive”.

Question: With `Cc1ccccc1NC(=O)c1sc2nc3c(cc2c1N)CN(Cc1ccccc1)CC3` as the compound, how does the Potency read?
Answer: The Potency was “inactive”.

Question: For `CC(=O)c1ccc(N2CCN(c3ncnc4c3cnn4-c3cc(Cl)ccc3C)CC2)cc1`, which Potency is on record?
Answer: The Potency was “inactive”.

Question: With `CCCCCN1C(C(=O)c2ccccc2)=C(OC(=O)CC)c2ccccc2S1(=O)=O` as the compound, how does the Potency read?
Answer: Its Potency is “inactive”.

Question: Which Potency does the source give for `CCN(c1ncnc2c1cnn2-c1cc(Cl)ccc1C)C1CCCCC1` here?
Answer: The Potency was “inactive”.

Question: With `CCc1ccc(-n2c(SCC(=O)NC(C)CC)nc3n[nH]c(C)c3c2=N)cc1` (stereo not given) as the compound, how does the Potency read?
Answer: The Potency was “inactive”.

Question: With `CN(C)c1ccc(C(=O)NCCCCCCC(=O)NO)cc1` as the compound, how does the Potency read?
Answer: The Potency was 30.1 µM (active).

Question: With `CC1=C(C(=O)Nc2ccc(Cl)cc2)C(c2ccccc2C)n2ncc(C(=O)Nc3ccc(C)cc3)c2N1` (stereo not given) as the compound, how does the Potency read?
Answer: Its Potency is “inactive”.

Question: For `CCN(CC)c1ccc(NC(=O)c2sc3nc(-c4ccccc4)cn3c2C)cc1`, which Potency is on record?
Answer: Its Potency is “inactive”.

Question: With `CCc1ccc(OCC(=O)NCC(c2ccc(Cl)cc2)N2CCOCC2)cc1` (stereo not given) as the compound, how does the Potency read?
Answer: Its Potency is “inactive”.

Question: For `Cc1ccccc1CN1CCc2nc(N3CCN(c4ccccn4)CC3)ncc2C1`, which Potency is on record?
Answer: Its Potency is “inactive”.

Question: Which Potency does the source give for `COc1cccc(CNC(=O)Cn2c(=O)oc3cc(S(=O)(=O)N4CCC(C)CC4)ccc32)c1` here?
Answer: The Potency was “inactive”.

Question: Which Potency does the source give for `CCCSCCCNC(=O)c1cc2n(n1)CCCN(Cc1ccc(C)cc1)C2=O` here?
Answer: The Potency was “inactive”.

Question: With `Cc1nc(C)c(-c2ccc(SCC(=O)Nc3ccc(F)c(F)c3)nn2)s1` as the compound, how does the Potency read?
Answer: Its Potency is “inactive”.

Question: With `CN[C@H]1[C@@H](O)[C@@H]2O[C@@H]3O[C@H](C)CC(=O)[C@]3(O)O[C@@H]2[C@@H](NC)[C@H]1O` as the compound, how does the Potency read?
Answer: Its Potency is “inactive”.

Question: For `COc1cc(CNc2ccc3[nH]c(=O)[nH]c3c2)cc(Br)c1OCc1ccc(F)cc1`, which Potency is on record?
Answer: The Potency was “inactive”.

Question: Which Potency does the source give for `CCc1ccc(NC(=O)c2ccc(F)c(S(=O)(=O)NCCc3ccc(OC)c(OC)c3)c2)cc1` here?
Answer: Its Potency is “inactive”.

Question: Which Potency does the source give for `COc1ccccc1C(=O)Nc1nc2n(n1)C(c1ccc(F)cc1)C=C(c1ccc(Cl)cc1)N2` (stereo not given) here?
Answer: Its Potency is “inactive”.

Question: With `O=C(C=Cc1ccc(CN(CCO)CCc2c[nH]c3ccccc23)cc1)NO` as the compound, how does the Potency read?
Answer: Its Potency is 2.13 µM (active).

Question: With `COc1ccc(-c2ccc3ncc4c(c3c2)n(-c2ccc(N3CCNCC3)c(C(F)(F)F)c2)c(=O)n4C)cn1` as the compound, how does the Potency read?
Answer: The Potency was “inactive”.

Question: For `CCOC(=O)C1CCN(S(=O)(=O)c2ccc(N3CCCCS3(=O)=O)cc2)CC1`, which Potency is on record?
Answer: Its Potency is “inactive”.

Question: With `Cc1ccc(CSc2ncc(Cl)c(C(=O)NCCc3ccc(S(N)(=O)=O)cc3)n2)cc1` as the compound, how does the Potency read?
Answer: Its Potency is “inactive”.

Question: With `CC(C)(C)c1ccc(C(=O)Nc2ccc3c(c2)CCCN3C(=O)c2cccs2)cc1` as the compound, how does the Potency read?
Answer: The Potency was “inactive”.

Question: For `CCCOc1ccccc1C(=O)N1CCC(c2nc3ccccc3s2)CC1`, which Potency is on record?
Answer: The Potency was “inactive”.

Question: With `Cc1cccc(-c2nc(SCC(=O)Nc3ccc4c(c3)OCO4)c(-c3ccccc3)[nH]2)c1` as the compound, how does the Potency read?
Answer: Its Potency is “inactive”.

Question: Which Potency does the source give for `CCc1ccccc1-n1c(SCC(=O)Nc2ccc(C)cc2)nc2n[nH]c(C)c2c1=N` here?
Answer: Its Potency is “inactive”.

Question: For `CCS(=O)(=O)c1oc(-c2ccc(F)cc2)nc1S(=O)(=O)c1ccc(Br)cc1`, which Potency is on record?
Answer: The Potency was “inactive”.

Question: For `COc1ccc(CCNC(=O)Cn2nc(C)c3c(C)n(-c4ccc(C)cc4)nc3c2=O)c(OC)c1`, which Potency is on record?
Answer: Its Potency is “inactive”.

Question: With `O=C(Nc1cccc(Cl)c1)C1CCCN(c2nn3cc(-c4ccc(F)cc4)nc3s2)C1` (stereo not given) as the compound, how does the Potency read?
Answer: Its Potency is “inactive”.

Question: For `O=C(NC1CCCCC1)c1ccc(CSc2nc3cccnc3n2Cc2cccc(F)c2)cc1`, which Potency is on record?
Answer: Its Potency is “inactive”.

Question: For `CCOC(=O)c1ccc(N2C(=O)c3[nH]nc(-c4ccc(OCC)cc4)c3C2c2cccs2)cc1` (stereo not given), which Potency is on record?
Answer: The Potency was “inactive”.

Question: With `COc1ccc(C2=C(C)C(=O)N(Cc3ccc(C(=O)Nc4cccc(F)c4)cc3)S2(=O)=O)cc1` as the compound, how does the Potency read?
Answer: The Potency was “inactive”.

Question: For `CCN(CCCNC(=O)CSc1cc(=O)n(CC)c2ccccc12)c1cccc(C)c1`, which Potency is on record?
Answer: The Potency was “inactive”.
